Screens (PubChem)
An excerpt weighted towards active compounds, which were near 1.5% of everything screened.
ABHD5-PLIN5 inh = ABHD5-PLIN5 protein interaction inhibition. Q00G26+Q8WTS1. Split G. princeps luciferase complementation, luminescence, 4 h. inhibition, % at 4 µM. 360,000 tested, 0.78% active. AID 602281;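 active = inhibition above the mean inhibition across every tested compound plus 3 SD, cut at about 22% in these data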;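 note: 0% = DMSO only wells and the 100% control is not disclosed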
NOD2 RIPK2 PPI = NOD2-RIPK2 protein interaction inhibition | O43353 | CHO BLA complementation NOD2-RIPK2, CCF4 ratio | inhibition, % at 4.98 µM | 360,000 tested, 0.38% active; in the data active = inhibition above about 21%;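 note: 0% = vehicle only and 100% = reference blocker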
Beta2AR agonist = activates human beta-2 adrenergic receptor causing internalization; P07550; Am2.2-beta2AR cells, FAP receptor internalization, flow cytometry; response, % (no concentration beside the values); 340,000 tested, 0.43% active; AID 504454;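 active = response above a set limit, near 3 SD of response in nonfluorescent compounds, cut at about 42% in these data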
TLR4 MyD88 comp = inhibitors of human TLR4-MyD88 binding; inhibition, % at 8.4 µM; O00206+Q99836; HeLa CL3-4 TLR4/MyD88 BLA complementation, FRET ratio; 200,000 tested, 0.18% active; in the data active = inhibition above about 25%;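 note: 0% = vehicle and 100% = reference inhibitor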
NTR1 agonist = agonists of human neurotensin receptor NTR1. P30989. NTR1-U2OS beta-arrestin-GFP spot imaging, agonist mode. activation, % at 20 µM. 330,000 tested, 0.17% active. AID 493036;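 active = activation at or above 40% of the spot to cytoplasm intensity ratio, with at least 20 cells analyzed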;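 note: 0% = DMSO without peptide and 100% = 100 nM NTR1 peptide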
TLR9-MyD88 inh = TLR9-MyD88 interaction inhibition. Q9NR96+Q99836. CHO BLA complementation TLR9-MyD88, CCF4 FRET ratio. inhibition, % at 4.98 µM. 340,000 tested, 0.21% active. AID 504734;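 active = inhibition above the mean over all tested compounds plus 3 SD, cut at about 21% in these data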;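 note: 0% = DMSO only wells and 100% = clavulanate BLA inhibitor control wells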
ABHD5 PLIN5 conf = confirmation of human ABHD5-PLIN5 interaction inhibitors; shares compounds with ABHD5-PLIN5 inh; biochemical ABHD5-PLIN5 interaction, luminescence; inhibition, % at 4 µM; 2,200 tested, 67% active; in the data active = inhibition above about 23%;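 note: 0% = DMSO vehicle wells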
HNF4 counter = HNF4 split-luciferase signal hit, counter-screen; shares compounds with ABHD5-PLIN5 inh; HNF4 dimerization, luminescence, biochemical; inhibition, % at 4 µM; 2,200 tested, 77% active; AID 651674;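 active = mean inhibition across replicate wells exceeding the computed hit threshold, cut at about 13% in these data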;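 note: light from luciferase halves that rejoin when HNF4 fusion proteins dimerize; 0% = DMSO only wells and the 100% control is not given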
Active calls of the source: *.

Cc1cc(C)nc(Nc2nc(C(N)Cc3ccc(Cl)cc3)cs2)n1 (centres undefined) was read as ABHD5-PLIN5 inh -5 and NOD2 RIPK2 PPI 11.
Screening Cc1ccccc1-n1c(=O)cc(N2CCCCCC2)[nH]c1=O returned ABHD5-PLIN5 inh 4, NOD2 RIPK2 PPI -6, Beta2AR agonist -6, TLR4 MyD88 comp -7, NTR1 agonist -1 and TLR9-MyD88 inh 6.
For Cc1ccccc1C(=O)N1CCC1(C)C(=O)NC(C)C (centres undefined) the results were ABHD5-PLIN5 inh 0 and NOD2 RIPK2 PPI 3.
Screening O=C(NCc1ccccc1)C(c1ccccc1)n1c(=O)c(-c2ccco2)nc2ccccc21 (centres undefined) returned ABHD5-PLIN5 inh 74*, NOD2 RIPK2 PPI 5, ABHD5 PLIN5 conf 48* and HNF4 counter 12.
CCCn1cnnc1CNC(=O)[C@H]1O[C@@H](n2ccc(=O)[nH]c2=O)[C@H](O)[C@@H]1O was read as ABHD5-PLIN5 inh 4 and NOD2 RIPK2 PPI -10.
Screening CC1=CC(C)(C)Nc2ccc(OC(=O)C(C)N3C(=O)c4ccccc4C3=O)cc21 (centres undefined) returned ABHD5-PLIN5 inh 58*, NOD2 RIPK2 PPI 5, Beta2AR agonist -8, TLR4 MyD88 comp -3, NTR1 agonist 2, TLR9-MyD88 inh -6, ABHD5 PLIN5 conf 90* and HNF4 counter 24*.
For COc1nc(NC(C)C)nc(N(C#N)CN2C(=O)c3ccccc3S2(=O)=O)n1 the results were ABHD5-PLIN5 inh 26*, NOD2 RIPK2 PPI 7, Beta2AR agonist 9, NTR1 agonist 2, TLR9-MyD88 inh 1, ABHD5 PLIN5 conf 29* and HNF4 counter 26*.
`CN1CCN(C2=Cc3ccccc3Sc3cc(F)c(F)cc32)CC1` gave ABHD5-PLIN5 inh 13, NOD2 RIPK2 PPI 6, Beta2AR agonist 6, TLR4 MyD88 comp 7, NTR1 agonist 4 and TLR9-MyD88 inh -2.
For Cc1ccc(-c2nnc(-c3ccc4c(c3)OCO4)o2)cc1 the results were ABHD5-PLIN5 inh -2, NOD2 RIPK2 PPI -16, Beta2AR agonist -3, TLR4 MyD88 comp 0, NTR1 agonist 2 and TLR9-MyD88 inh 0.
Screening CC(C)(C)C1CCNC(=O)CC1 (centres undefined) returned ABHD5-PLIN5 inh -4, NOD2 RIPK2 PPI 7 and TLR9-MyD88 inh -2.
N#C/C(=C\c1ccccc1)C(=O)N1CCN(c2ccccc2F)CC1 was read as ABHD5-PLIN5 inh 38*, NOD2 RIPK2 PPI 0, Beta2AR agonist 1, NTR1 agonist 8, TLR9-MyD88 inh -1, ABHD5 PLIN5 conf 52* and HNF4 counter 38*.
N#C/C(=C/c1ccc(N2CCOCC2)o1)c1nc2ccccc2[nH]1 was read as ABHD5-PLIN5 inh 27*, NOD2 RIPK2 PPI 8, Beta2AR agonist -80, TLR4 MyD88 comp 4, NTR1 agonist -3, TLR9-MyD88 inh 15, ABHD5 PLIN5 conf 32* and HNF4 counter 50*.
Screening C=CCn1c(C2CC2)n[nH]c1=S returned ABHD5-PLIN5 inh 0, NOD2 RIPK2 PPI -6, Beta2AR agonist 3, TLR4 MyD88 comp 10, NTR1 agonist 0 and TLR9-MyD88 inh 0.
Screening CCOc1cccc(=O)c2c(C)n(Cc3ccco3)c(C)c12 returned ABHD5-PLIN5 inh 24*, NOD2 RIPK2 PPI -3, Beta2AR agonist 14, TLR4 MyD88 comp -19, NTR1 agonist 5, TLR9-MyD88 inh 3, ABHD5 PLIN5 conf 29* and HNF4 counter 55*.
Cc1cc(C)c2c(=O)n(CC(=O)N3CCC(N4CCCCC4)CC3)sc2n1 was read as ABHD5-PLIN5 inh 34*, NOD2 RIPK2 PPI -3, Beta2AR agonist -4, TLR4 MyD88 comp 9, NTR1 agonist 10, TLR9-MyD88 inh -3, ABHD5 PLIN5 conf 33* and HNF4 counter 98*.
